Results published in article PMC4336329 (PLoS ONE, 2015).
The whole screen tested about 310,000 compounds, of which about 14,000 (4.5%) showed an effect of 50% or more. Effects have a minus sign here. The full list was thinned out, with strong results kept by preference.

Molecular target: human ether-à-go-go-related gene (hERG) potassium channel (human, UniProt Q12809)
Experiment: primary screen, population patch clamp on CHO cells stably expressing hERG; higher = less effect of the substance
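Also: peak tail current of the secondary pulse compared with the same well before compound.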

Chain of human ether-à-go-go-related gene (hERG) potassium channel (Q12809 whole entry, looked up): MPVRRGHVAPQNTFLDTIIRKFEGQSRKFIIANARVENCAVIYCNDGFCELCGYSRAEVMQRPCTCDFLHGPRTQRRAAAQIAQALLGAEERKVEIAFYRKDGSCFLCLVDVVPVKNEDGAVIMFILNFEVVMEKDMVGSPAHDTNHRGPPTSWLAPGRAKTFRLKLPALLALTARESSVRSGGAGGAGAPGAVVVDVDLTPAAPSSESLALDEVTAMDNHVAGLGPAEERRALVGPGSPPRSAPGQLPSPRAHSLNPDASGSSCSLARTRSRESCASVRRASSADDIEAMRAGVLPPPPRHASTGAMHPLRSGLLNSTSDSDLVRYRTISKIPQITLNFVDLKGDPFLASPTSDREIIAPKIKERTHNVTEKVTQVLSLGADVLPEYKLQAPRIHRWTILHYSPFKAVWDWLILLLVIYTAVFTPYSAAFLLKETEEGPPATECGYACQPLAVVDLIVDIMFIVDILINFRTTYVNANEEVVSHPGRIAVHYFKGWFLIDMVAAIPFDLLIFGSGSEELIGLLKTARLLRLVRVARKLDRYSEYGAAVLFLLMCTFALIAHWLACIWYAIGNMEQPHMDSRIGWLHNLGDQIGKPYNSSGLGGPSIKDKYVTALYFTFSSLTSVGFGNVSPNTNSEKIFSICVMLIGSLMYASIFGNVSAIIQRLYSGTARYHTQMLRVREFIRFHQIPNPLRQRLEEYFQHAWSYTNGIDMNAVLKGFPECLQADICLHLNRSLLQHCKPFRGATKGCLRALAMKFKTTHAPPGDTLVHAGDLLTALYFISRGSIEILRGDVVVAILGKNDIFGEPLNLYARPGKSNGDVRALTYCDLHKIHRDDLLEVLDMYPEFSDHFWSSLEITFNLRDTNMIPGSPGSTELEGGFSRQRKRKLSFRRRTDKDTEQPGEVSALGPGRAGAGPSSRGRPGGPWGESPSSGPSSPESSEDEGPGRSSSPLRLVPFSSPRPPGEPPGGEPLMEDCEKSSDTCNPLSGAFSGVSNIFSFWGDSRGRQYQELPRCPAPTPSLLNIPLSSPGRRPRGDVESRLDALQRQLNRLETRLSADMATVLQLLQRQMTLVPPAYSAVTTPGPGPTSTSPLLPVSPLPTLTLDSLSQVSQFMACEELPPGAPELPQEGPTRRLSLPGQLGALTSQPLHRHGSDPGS

| SMILES | hERG current change (%, negative = inhibition) at 10uM |
| --- | --- |
| O=C(CCN1CCN(c2ccccc2F)CC1)Nc1ccc(F)cc1 | -18.3% |
| CC(=O)Nc1ccc(NC(=O)c2oc3cc(C)c(C)cc3c2C)cc1 | 7.5% |
| CCCNS(=O)(=O)c1cccc2cccnc12 | -6.32% |
| CCOC(=O)c1c(NC(=O)C2C3CCC(O3)C2C(=O)O)sc2c1CCC(CC)C2 (centres unmarked) | -21.1% |
| CC(C)COC(=O)c1ccc(NC(=O)C2C3CCC(C3)C2C(=O)O)cc1 (centres unmarked) | 7.41% |
| COc1ccc(-c2csc(NC(C)=O)n2)cc1OC | 5.13% |
| CN(C)CCN(C(=O)c1ccc(C(=O)c2ccccc2)cc1)c1nc2cc3c(cc2s1)OCO3.Cl | 3.43% |
| O=C(Nc1nccs1)c1ccccn1 | -3.04% |
| Cc1ccccc1-n1ncc2c1CC(C)(C)CC2NC(=O)C1=CC(=O)CC(C)(C)O1 (centres unmarked) | -4.61% |
| C[C@H](NC(=O)c1ccco1)C(=O)NC1CCCCCC1 | -0.515% |
| CCc1c(C)c(C#N)c2nc3ccccc3n2c1NCc1ccco1 | -35.4% |
| Cc1cccc(CS(=O)(=O)Cc2ccc(C(=O)O)o2)c1 | 16.5% |
| Cc1cc(C)c2nc(N(CCCN(C)C)C(=O)c3ccc(S(=O)(=O)N4CCCCCC4)cc3)sc2c1.Cl | -20.3% |
| O=C(Cc1ccccc1)NCCS(=O)(=O)N1CCN(c2cccc(Cl)c2)CC1 | -82.8% |
| O=C(CN1CCOCC1)OCCCc1ccccc1 | 9.77% |
| CN(C)CCSc1nc(N)c2c3c(sc2n1)CN(C)CC3 | 9.66% |
| CCc1ccc(NC(=O)CSc2nnc(-c3cccs3)n2CC)cc1 | -69.7% |
| CCOC(=O)C1CCCN(C/C=C/c2ccccc2[N+](=O)[O-])C1 (centres unmarked) | -68.2% |
| NC(=O)COC(=O)c1ccc(-c2ccccc2)cc1 | 14.2% |
| Cc1ccc(C)c(S(=O)(=O)N2CCCOC2CNC(=O)C(=O)NCc2ccccn2)c1 (centres unmarked) | 5.01% |
| Cc1ccc2c(c1)/C(=C/c1ccc(F)cc1)C(=O)N2 | 10.5% |
| COc1ccc(Nc2nc(NCC3CCCO3)c3ccccc3n2)c(OC)c1.Cl (centres unmarked) | -71.7% |
| COC(=O)c1ccc(N2C(=O)C3CC=CC(C)C3C2=O)cc1 (centres unmarked) | 19.3% |
| Cc1ccc(-n2ncc3c2CCCC3NC(=O)CSc2ccccn2)cc1C (centres unmarked) | -17.2% |

| SMILES | hERG current change (%, negative = inhibition) at 10uM |
| --- | --- |
| Cc1cc(OC2CCCCC2)nc(NCc2ccccc2)n1 | 1.82% |
| COc1ccc(-c2nnc(SC(C(=O)c3c[nH]c4ccccc34)c3ccccc3)n2N)cc1OC (centres unmarked) | 2.03% |
| COc1cc(C)c(CNCCc2c[nH]c3ccccc23)cc1C.O=C(O)C(=O)O | -36.9% |
| Cc1ccc(OC(C)C(=O)N2CCCc3ccccc32)cc1 (centres unmarked) | -16.3% |
| C/C(=N\NC(=O)CN1CCN(Cc2ccccc2)CC1)c1ccncc1 | -35.8% |
| CC(C)(C)NC(=O)CN(C(=O)CCC(=O)Nc1nccs1)c1ccc(F)cc1 | 12.6% |
| CCc1ccc(-c2nc(CN3CCC(C(=O)NCCN(CC)c4ccccc4)CC3)c(C)o2)cc1 | -69.5% |
| COc1ccc(/C=C/C(=O)Nc2ccc(C)cc2)cc1S(=O)(=O)N1CCOCC1 | -32.6% |
| CCCn1cc(CN2CCC(Cc3cccc(F)c3)(C(=O)OCC)CC2)c(C)n1 | -67.2% |
| Cc1nn(-c2ccccc2)c(C)c1C(=O)NCc1ccc(F)cc1 | -53.2% |
| Cc1cc(C)c(CN2CCC(n3nccc3NC(=O)C3CCOC3)CC2)cc1C (centres unmarked) | -19% |
| NCc1cccc(CNc2ccc([N+](=O)[O-])cc2C(N)=O)c1 | -19.9% |
| CN(c1ccc(C(=O)Nc2cccnc2)cc1)S(=O)(=O)c1ccccc1 | -14.9% |
| C=CCNc1scc(-c2ccccc2)[n+]1CC=C.[Br-] | -21.4% |
| COC(=O)c1ccccc1NC(=O)CN1CCC(NC(=O)c2ccc(C)cc2)CC1 | 8.67% |
| O=C(Nc1nc(-c2cccs2)cs1)C1=COCCO1 | -15.9% |
| O=[N+]([O-])c1ccc(N2CCCCCC2)c2ncccc12 | 5.54% |
| Cc1c(CCOC(=O)CC23CC4CC(CC(C4)C2)C3)sc[n+]1CC(=O)c1ccccc1.[Br-] | -59.4% |
| COc1ccc(C2SCC(=O)N2CC23CC4CC(CC(C4)C2)C3)cc1 (centres unmarked) | 3.15% |
| CC(C)C(=O)Nc1cccc(-c2cnc3ccccc3n2)c1 | 4.12% |
| OC(CN1CC=C(c2ccccc2)CC1)c1ccccc1 (centres unmarked) | -33% |
| NC(=O)c1ccccc1NCC(=O)c1ccc(Cl)cc1 | 16.4% |
| CCCS(=O)(=O)N1CCCC(C(=O)NC(C)c2ccc3c(c2)OCCO3)C1 (centres unmarked) | 9.55% |
| Cc1oc(-c2cccc(Cl)c2)nc1CN1CCC(C(=O)NCc2ccco2)CC1 | -78% |

| SMILES | hERG current change (%, negative = inhibition) at 10uM |
| --- | --- |
| Cl.O=C(NCCCN1CCOCC1)c1ccc(CSc2ccc(Cl)cc2)cc1 | -59.2% |
| N#Cc1ccsc1NC(=O)c1ccccn1 | -4.67% |
| CC(CN1CCN(Cc2ccccc2)CC1)c1ccccc1.O=C(O)C(=O)O (centres unmarked) | -14% |
| BrC(=C\c1ccccc1)/C=N/Nc1ccc2nncn2n1 | -21.6% |
| COc1cccc(CNCCc2ccccc2)c1OC.Cl | 5.21% |
| CSc1cccc(NC(=S)N2CCC(N(C)C3CCCCCC3)CC2)c1 | -62.9% |
| O=C(NCCCNC(=O)C(F)(F)C(F)F)C(F)(F)C(F)F | 6.91% |
| Cc1ccc2nc(-c3ccccc3)cc(C(=O)NCCCn3ccnc3)c2c1 | -40.7% |
| CCOc1cc(N2CCOCC2)c(OCC)cc1NC(=O)CN1C(=O)NC2(CCc3ccccc32)C1=O (centres unmarked) | -44.5% |
| Cc1ccnc(SCC(=O)N2CCN(c3cccc(Cl)c3)CC2)n1 | -25.2% |
| O=C(NCCc1ccccc1)C1(S(=O)(=O)c2ccc(Cl)cc2)CC1 | 6.29% |
| CCN1C(=O)C2C(c3ccc(O)c(OC)c3)NC(C)(C(=O)OC)C2C1=O (centres unmarked) | 12.1% |
| Cc1[nH][nH]c(=O)c1C(c1ccc(O)c([N+](=O)[O-])c1)c1c(C)[nH][nH]c1=O | 18.8% |
| O=C(CN1CCN(Cc2ccccc2Cl)CC1)N/N=C/C=C/c1ccco1 | -68.5% |
| COc1ccc(N2CCN(C(=O)CSc3nc4ccccc4c(=O)[nH]3)CC2)cc1 | -10.7% |
| Cc1ccc(CNC(=O)CCC2CCCN(Cc3cccc4c3OCO4)C2)o1 (centres unmarked) | -63.2% |
| COc1nnc(-c2ccc(N3CCOCC3)c(NC(=O)c3ccc(C)cc3)c2)c2ccccc12 | -68.9% |
| CCCCCCc1ccc(N2C[C@H](CCCCC)[C@@H](CC(=O)NCc3ccc(OC)cc3)C2=O)cc1 | -16.6% |
| COc1ccc(C2c3ccc(O)cc3Oc3ncn4nc(-c5ccco5)nc4c32)cc1OC (centres unmarked) | 22.8% |
| COc1ccc2nc(Nc3nc4cc5c(cc4s3)OCO5)sc2c1 | 6.67% |
| COCCn1c(-c2ccc(C#N)cc2)nc2c1c(=O)[nH]c(=O)n2Cc1ccccc1 | -33.9% |
| O=C(COc1ccc(S(=O)(=O)N2CCCCC2)cc1)N1CCN(Cc2ccccc2)CC1 | -32.5% |
| COc1ccc(C(CNC(=O)c2cc3c(s2)CCCC3)N2CCOCC2)cc1 (centres unmarked) | -23.5% |
| Cc1[nH]c2ccccc2c1C(=O)CN1CCSCC1 | 5.84% |

| SMILES | hERG current change (%, negative = inhibition) at 10uM |
| --- | --- |
| CCOC(=O)c1c(NC(=O)CCc2ccc(CC)o2)sc(C)c1C | 1.97% |
| Cc1c(NC(=O)c2cccc(F)c2)c(=O)n(-c2ccccc2)n1C | 20.5% |
| C=CCNCCCOc1ccc(Cl)cc1Br.O=C(O)C(=O)O | -42.6% |
| CC(=O)Nc1ccc(NC(=O)CSc2nnc(-c3cccs3)n2N)cc1 | 1.15% |
| Cc1ccc(NCc2nnc(SCCN3CCCCC3)n2CC2CCCO2)cc1Cl (centres unmarked) | -92.4% |
| CN(C)c1ccc(-c2nnc(SCC3CCCO3)n2C)cc1 (centres unmarked) | 5.24% |
| COc1ccc(C(=O)N2CCC(O)(c3ccc(F)cc3)CC2)cc1OC | -38.6% |
| COc1ccccc1NC(=O)CN1CCN(CC(=O)Nc2ccc(OCc3ccccc3)cc2)CC1 | -25.1% |
| COc1ccc(N2CCN(CC(O)COCCOc3ccc(Br)cc3)CC2)cc1.Cl (centres unmarked) | -69.1% |
| CCOC(=O)C1=C(C)NC(=O)/C1=C\N(C)C | 19% |
| CN1CCN(c2ccc(NC(=S)NC(=O)c3cccc4ccccc34)cc2)CC1 | -51% |
| COc1cc(CNCCc2ccccc2F)ccc1OCc1ccc(Cl)nc1.Cl | -49.5% |
| COc1ccccc1C(=O)NCC(=O)N1CC=C(c2ccccc2)CC1 | 6.76% |
| Cc1nn(Cc2ccccc2Cl)c(C)c1C(=O)N1CCN(c2ccccc2)CC1 | -58.6% |
| Cl.OCCN1CCN(CCOc2cccc(Cl)c2)CC1 | -15.6% |
| COCCNC(=O)CCCCCNS(=O)(=O)c1ccc(C)cc1 | 8.18% |
| O=[N+]([O-])c1cc(C(F)(F)F)cc([N+](=O)[O-])c1NCCN1CCNCC1 | 4.88% |
| O=C(NCc1ccc(Cl)cc1)C1CCCN(c2cnccn2)C1 (centres unmarked) | -66.5% |
| O=C(Cc1cccs1)N/N=C/C=C\c1ccccc1[N+](=O)[O-] | 13.3% |
| CCCCNC(=O)c1ccc(N2CCOCC2)c(NS(=O)(=O)c2ccc(OC)cc2)c1 | -40.4% |
| CCOC(=O)C1(CCOc2ccccc2)CCN(Cc2ccc3c(c2)OCCO3)CC1 | -73.3% |
| CS(=O)(=O)N1CCN(C2CCN(Cc3ccccc3)CC2)CC1 | -1.48% |
| CN(CCOc1ccc(Cl)cc1)C(=O)C1CCN(C(=O)c2ccc(F)cc2)CC1 | -69.9% |
